Source: PubChem BioAssay (Tox21)
Records with an inconclusive call do not appear. Active and inactive are the calls of the source. Unless noted, calls follow the shape of the dose curve; as a rule, active = well fitted curve in the direction sought with a large enough effect in the repeat runs; inconclusive = weak or mixed curves; inactive = no such curve, though single readings can be large; an effect the other way counts as inactive or inconclusive.

Assays:
[1] = A CellTox Green Cytotoxicity Assay to monitor cytotoxicity in HEK293 cells - 32 hour (AID 1224881); also: % is scaled to controls: 0 for no effect and ±100 for the full control effect; nearly all actives have a fitted effect of over 40% in size
Procedure, shortened: (§1)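 Tox21 screen in HEK293: membrane-impermeant cyanine dye fluoresces on binding dead-cell DNA; compound pinned 5 h post-seeding, plates held at 37 C, signal read repeatedly through 40 h.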

[2] = A CellTox Green Cytotoxicity Assay to monitor cytotoxicity in HepG2 cells - 0 hour (AID 1224882); also: nearly all actives have a fitted effect of over 35% in size; also: potency is read from the fitted curve at half-maximal effect; as to Cytotoxicity: % is scaled to controls: 0 for no effect and ±100 for the full control effect
Procedure, shortened: (§2)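 Measurements at 0, 8, 16, 24, 32 and 40 h of treatment captured CellTox Green fluorescence in HepG2 cells that had been co-plated with reagent and preincubated 5 h at 37 C/5% CO2.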

[3] = A CellTox Green Cytotoxicity Assay to monitor cytotoxicity in HepG2 cells - 32 hour (AID 1224883); also: % is scaled to controls: 0 for no effect and ±100 for the full control effect; nearly all actives have a fitted effect of over 50% in size
Procedure, shortened: as §2

[4] = A CellTox Green Cytotoxicity Assay to monitor cytotoxicity in HEK293 cells - 8 hour (AID 1224884); also: % is scaled to controls: 0 for no effect and ±100 for the full control effect; nearly all actives have a fitted effect of over 35% in size
Procedure, shortened: as §1

[5] = qHTS RealTime-Glo MT Cell Viability Assay in HepG2 cells - 16 hour (AID 1224885); also: % is scaled to controls: 0 for no effect and ±100 for the full control effect; nearly all actives have a fitted effect of over 50% in size
Procedure, shortened: (§3)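 Viability was tracked continuously by NanoLuc luminescence from prosubstrate reduced by living HepG2 cells, at successive time points over 40 h of compound exposure. Cells with reagent were preincubated 5 h at 37 °C before compound addition.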

[6] = qHTS RealTime-Glo MT Cell Viability Assay in HEK293 cells - 24 hour (AID 1224886); also: top concentration of the series differs between compounds; % is scaled to controls: 0 for no effect and ±100 for the full control effect; nearly all actives have a fitted effect of over 50% in size
Procedure, shortened: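 Viability tracked continuously by luminescence as live cells reduce a prosubstrate for NanoLuc; HEK293 cells preincubated 5 h, compound-treated at 37 C, and read at 0, 8, 16, 24, 32 and 40 h.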

[7] = qHTS RealTime-Glo MT Cell Viability Assay in HEK293 cells - 8 hour (AID 1224887); also: top concentration of the series differs between compounds; % is scaled to controls: 0 for no effect and ±100 for the full control effect; nearly all actives have a fitted effect of over 50% in size
Procedure, shortened: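 HEK293 + NanoLuc + prosubstrate, 600 cells/well; 5 h, 37 C/5% CO2; compound 23 nL in DMSO by pintool; 37 C; luminescence read at 0, 8, 16, 24, 32 and 40 h time points.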

[8] = qHTS RealTime-Glo MT Cell Viability Assay in HepG2 cells - 0 hour (AID 1224889)
Procedure, shortened: as §3

[9] = A CellTox Green Cytotoxicity Assay to monitor cytotoxicity in HepG2 cells - 8 hour (AID 1224890); also: % is scaled to controls: 0 for no effect and ±100 for the full control effect; nearly all actives have a fitted effect of over 45% in size
Procedure, shortened: as §2

[10] = qHTS assay to identify small molecule antagonists of the estrogen receptor alpha (ER-alpha) signaling pathway using the BG1 cell line in the presence of 0.1 nM 17-beta-estradiol - cell viability counter screen (AID 1259241); also: % is scaled to controls: 0 for no effect and ±100 for the full control effect; nearly all actives have a fitted effect of over 40% in size
Procedure, shortened: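 The cell line endogenously expresses full-length ER-alpha and carries four EREs driving luciferase. Cells are cultured 5 days hormone-free, treated 22 hr with compounds and 0.1 nM estradiol, then viability is read by fluorescence.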

[11] = qHTS assay to identify small molecule antagonists of the androgen receptor (AR) signaling pathway using the MDA cell line in the presence of 0.5 nM R1881 - cell viability counter screen (AID 1259242); also: % is scaled to controls: 0 for no effect and ±100 for the full control effect; nearly all actives have a fitted effect of over 45% in size
Procedure, shortened: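 Concentration-response screen of compounds for toxicity in MDA-kb2 reporter cells: 16 hr at 37C with 0.5 nM R1881, endpoint live-cell protease fluorescence measured in the reporter wells.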

[12] = qHTS assay to identify small molecule HDAC inhibitors (AID 1259364);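 also: wild-type HCT-116 cells with endogenous class I/II HDAC activity; top concentration of the series differs between compounds; % is scaled to controls: 0 for no effect and ±100 for the full control effect; nearly all actives have a fitted effect of over 45% in size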
Procedure, shortened: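 Screening used wild-type human colon HCT-116 cells incubated overnight, dosed with compounds for 2 hours, and assayed with a homogeneous luminogenic HDAC I/II reagent for 30 minutes at room temperature.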

[13] = qHTS assay to identify small molecule HDAC inhibitors - cell viability counter screen (AID 1259365)
Procedure, shortened: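 Viability readout: CellTiter-Glo luminescence. Wild-type HCT-116 cells, 2hr compound treatment following overnight attachment at 37 C.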

[14] = qHTS assay to identify small molecule agonists of the sonic hedgehog signaling (Shh) pathway - cell viability counter screen (AID 1259366)
Procedure, shortened: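 Viability measured fluorometrically (CellTiter-Fluor, 1hr, 37C) in 3T3 Gli1-Luc reporter cells after 23hr compound exposure within a 24hr incubation at 37C/5% CO2.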

[15] = qHTS assay to identify small molecule antagonists of the sonic hedgehog signaling (Shh) pathway - cell viability counter screen (AID 1259367); also: % is scaled to controls: 0 for no effect and ±100 for the full control effect; nearly all actives have a fitted effect of over 55% in size
Procedure, shortened: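 Cytotoxicity was assessed in parallel with Shh reporter activity by measuring live-cell protease fluorescence (CellTiter-Fluor) in NIH/3T3 cells stably carrying Gli1-Luc, treated with compound under conditioned medium stimulation for 23 hr plus 1 hr reagent incubation.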

[16] = qHTS assay to identify small molecule agonists of the sonic hedgehog signaling (Shh) pathway (AID 1259368; calls by dose curve;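 also: NIH/3T3-derived 3T3Gli1-Luc cells carrying a stable Gli1-driven firefly luciferase reporter; series mostly up to about 92 µM; % is scaled to controls: 0 for no effect and ±100 for the full control effect; nearly all actives have a fitted effect of over 15% in size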)
Procedure, shortened: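 Hedgehog pathway agonism scored by increased firefly luciferase luminescence in 3T3Gli1-Luc cells treated 24 hr at 37 C; detection used a 30 min room-temperature reagent incubation.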

[17] = A CellTox Green Cytotoxicity Assay to monitor cytotoxicity in HEK293 cells - 16 hour (AID 1224888); also: % is scaled to controls: 0 for no effect and ±100 for the full control effect; nearly all actives have a fitted effect of over 35% in size
Procedure, shortened: as §1

[18] = target: Estrogen receptor (Homo sapiens) (UniProt P03372); assay: qHTS assay to identify small molecule antagonists of the estrogen receptor alpha (ER-alpha) signaling pathway using the BG1 cell line in the presence of 0.1 nM 17-beta-estradiol (AID 1259244)
Procedure, shortened: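 Compounds were tested against 0.1 nM (final) 17beta-estradiol in VM7Luc4E2 cells, which express full-length ER-alpha and an ERE-luciferase reporter; luminescence was recorded following 22 h exposure.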

[19] = target: Androgen receptor (Homo sapiens) (UniProt P10275); assay: qHTS assay to identify small molecule antagonists of the androgen receptor (AR) signaling pathway using the MDA cell line in the presence of 0.5 nM R1881 (AID 1259243)
Procedure, shortened: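 With R1881 held at 0.5 nM (final), compound effects on MMTV-luciferase expression in MDA-kb2 cells were scored by luminescence after a 16 hr, 37C incubation.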

[20] = qHTS assay to identify small molecule phospholipidosis (PLD) inducers (AID 1259344; active = well fitted curve in the direction sought with a large enough effect; an effect the other way counts as inactive or inconclusive; also: % is scaled to controls: 0 for no effect and ±100 for the full control effect)
Procedure, shortened: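 Cells (HepG2, 900 per well) attach for 4 h, receive LipidTOX Red and compound together, incubate 24 h at 37 C, are fixed 30 min with paraformaldehyde/Hoechst, then imaged at one site per well.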

Sequence of Estrogen receptor (Homo sapiens) (P03372 whole entry, looked up): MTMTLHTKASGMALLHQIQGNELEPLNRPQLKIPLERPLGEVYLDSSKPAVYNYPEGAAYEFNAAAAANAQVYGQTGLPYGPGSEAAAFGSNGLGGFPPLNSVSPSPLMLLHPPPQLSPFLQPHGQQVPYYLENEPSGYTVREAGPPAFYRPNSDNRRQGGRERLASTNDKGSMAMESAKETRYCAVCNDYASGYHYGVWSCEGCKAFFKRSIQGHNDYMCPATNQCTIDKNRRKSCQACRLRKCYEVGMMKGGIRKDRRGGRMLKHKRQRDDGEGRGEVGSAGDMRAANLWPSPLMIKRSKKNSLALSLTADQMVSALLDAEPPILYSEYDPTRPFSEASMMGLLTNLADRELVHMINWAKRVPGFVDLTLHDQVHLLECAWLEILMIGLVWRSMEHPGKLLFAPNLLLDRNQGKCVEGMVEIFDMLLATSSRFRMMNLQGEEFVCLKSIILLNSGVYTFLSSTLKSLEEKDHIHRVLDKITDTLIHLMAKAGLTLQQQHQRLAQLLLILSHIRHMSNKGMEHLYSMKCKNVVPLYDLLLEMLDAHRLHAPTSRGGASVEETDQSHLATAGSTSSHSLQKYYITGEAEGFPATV
Sequence of Androgen receptor (Homo sapiens) (P10275 whole entry, looked up): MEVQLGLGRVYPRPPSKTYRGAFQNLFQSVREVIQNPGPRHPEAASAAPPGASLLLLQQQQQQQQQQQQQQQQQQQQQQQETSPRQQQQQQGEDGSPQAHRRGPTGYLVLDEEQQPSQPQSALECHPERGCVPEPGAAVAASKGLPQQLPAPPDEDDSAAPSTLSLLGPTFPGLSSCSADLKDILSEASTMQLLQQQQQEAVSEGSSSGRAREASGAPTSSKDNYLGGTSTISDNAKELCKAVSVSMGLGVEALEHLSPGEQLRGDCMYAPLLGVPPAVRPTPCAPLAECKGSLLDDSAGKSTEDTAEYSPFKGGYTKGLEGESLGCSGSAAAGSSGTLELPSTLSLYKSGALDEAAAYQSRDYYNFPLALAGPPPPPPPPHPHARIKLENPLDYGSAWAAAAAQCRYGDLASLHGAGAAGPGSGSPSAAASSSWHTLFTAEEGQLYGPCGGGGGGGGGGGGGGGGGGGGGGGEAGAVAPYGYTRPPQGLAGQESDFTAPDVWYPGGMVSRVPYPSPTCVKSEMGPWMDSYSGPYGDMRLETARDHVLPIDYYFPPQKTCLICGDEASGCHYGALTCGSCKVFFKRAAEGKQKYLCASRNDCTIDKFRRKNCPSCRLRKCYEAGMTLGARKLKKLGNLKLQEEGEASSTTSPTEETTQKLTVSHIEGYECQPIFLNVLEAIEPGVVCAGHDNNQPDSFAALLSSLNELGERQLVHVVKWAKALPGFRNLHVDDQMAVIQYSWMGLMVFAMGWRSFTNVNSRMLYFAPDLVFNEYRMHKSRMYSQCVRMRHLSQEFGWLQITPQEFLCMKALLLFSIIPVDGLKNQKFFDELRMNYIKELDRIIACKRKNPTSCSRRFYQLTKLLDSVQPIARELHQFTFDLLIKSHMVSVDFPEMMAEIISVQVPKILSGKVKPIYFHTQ

CCC(C)(CN(C)C)OC(=O)c1ccccc1 (stereo not given)
inactive: outcome [1] | Potency [2] | Potency [3] | outcome [4] | outcome [5] | Potency [6] | Potency [7] | Potency [8] | outcome [9] | outcome [10] | outcome [11] | Potency [12] | outcome [13] | Potency [14] | Potency [15] | outcome [16]

CCCCCCC1CCC(=O)O1 (stereo not given)
inactive: outcome [1] | Potency [2] | Potency [3] | outcome [4] | outcome [5] | Potency [7] | outcome [17] | Potency [8] | outcome [9] | outcome [10] | outcome [11] | outcome [18] | Potency [12] | outcome [13] | Potency [14] | Potency [15] | outcome [16]

O=C(O)CNC(=O)c1ccc(CO)o1
inactive: outcome [1] | Potency [2] | Potency [3] | outcome [4] | outcome [5] | Potency [6] | Potency [7] | outcome [17] | Potency [8] | outcome [9] | outcome [10] | outcome [11] | Potency [12] | outcome [13] | outcome [16]

NC(CCC(=O)O)C(=O)O (stereo not given)
inactive: outcome [1] | Potency [2] | Potency [3] | outcome [4] | outcome [5] | Potency [6] | Potency [7] | Potency [8] | outcome [9] | outcome [10] | outcome [11] | outcome [18] | Potency [12] | outcome [13] | Potency [14] | Potency [15] | outcome [16]

CNCCO
inactive: outcome [1] | Potency [2] | Potency [3] | outcome [4] | outcome [5] | Potency [6] | Potency [7] | Potency [8] | outcome [9] | outcome [10] | outcome [11] | Potency [12] | outcome [13] | Potency [14] | Potency [15] | outcome [16]

CNC(=O)Nc1ccc(Cl)c(Cl)c1
active: Potency [19] 30.6 µM
inactive: outcome [1] | Potency [2] | Potency [3] | outcome [4] | outcome [5] | Potency [6] | Potency [7] | outcome [17] | Potency [8] | outcome [10] | outcome [11] | outcome [13] | Potency [15]

CCCO[Si](OCCC)(OCCC)OCCC
inactive: outcome [1] | Potency [2] | Potency [3] | outcome [4] | outcome [5] | Potency [6] | Potency [7] | Potency [8] | outcome [9] | outcome [10] | outcome [11] | outcome [18] | Potency [12] | outcome [13] | Potency [14] | Potency [15] | outcome [16]

C=CC(=O)OCCCl
inactive: outcome [1] | Potency [2] | Potency [3] | outcome [4] | outcome [5] | Potency [6] | Potency [7] | Potency [8] | outcome [9] | outcome [10] | outcome [11] | outcome [18] | Potency [12] | outcome [13] | Potency [14] | Potency [15] | outcome [16]

CN(C)C(=O)Oc1cccc([N+](C)(C)C)c1
inactive: outcome [1] | Potency [2] | Potency [3] | outcome [4] | outcome [5] | Potency [7] | outcome [17] | Potency [8] | outcome [9] | outcome [10] | outcome [11] | outcome [18] | outcome [20] | Potency [12] | outcome [13] | Potency [14]

OCCc1ccccn1
inactive: outcome [1] | Potency [2] | Potency [3] | outcome [4] | outcome [5] | Potency [6] | Potency [7] | Potency [8] | outcome [9] | outcome [10] | outcome [11] | Potency [12] | outcome [13] | Potency [14] | outcome [16]

Cc1ccc(C(=O)Nc2ccc(S(=O)(=O)O)c3cc(S(=O)(=O)O)cc(S(=O)(=O)O)c23)cc1NC(=O)c1cccc(NC(=O)Nc2cccc(C(=O)Nc3cc(C(=O)Nc4ccc(S(=O)(=O)O)c5cc(S(=O)(=O)O)cc(S(=O)(=O)O)c45)ccc3C)c2)c1
active: Potency [2] 23.9 µM
inactive: outcome [1] | Potency [3] | outcome [4] | outcome [5] | Potency [7] | outcome [17] | Potency [8] | outcome [9] | outcome [10] | outcome [11] | outcome [18] | Potency [12] | outcome [13] | Potency [14] | Potency [15] | outcome [16]

COc1ccccc1OCC1CNC(=O)O1 (stereo not given)
inactive: outcome [1] | Potency [2] | Potency [3] | outcome [4] | outcome [5] | Potency [6] | Potency [7] | Potency [8] | outcome [9] | outcome [10] | outcome [11] | PLD induction [20] 3.13% [at 7.66 µM] | Potency [12] | outcome [13] | outcome [16]

O=S(=O)(O)c1cccc2ccccc12
inactive: outcome [1] | Potency [2] | Potency [3] | outcome [4] | outcome [5] | Potency [6] | Potency [7] | Potency [8] | outcome [9] | outcome [10] | outcome [11] | Potency [12] | outcome [13] | Potency [14] | Potency [15] | outcome [16]

CN1[C@@H]2CC[C@H]1CC(OC(=O)C(O)c1ccccc1)C2 (stereo not given in full)
inactive: outcome [1] | Potency [2] | Potency [3] | outcome [4] | outcome [5] | Potency [7] | outcome [17] | Potency [8] | outcome [9] | outcome [10] | outcome [11] | outcome [18] | Potency [12] | outcome [13] | Potency [14] | Potency [15] | outcome [16]

CC(=O)c1cnccn1
inactive: outcome [1] | Potency [2] | Potency [3] | outcome [4] | outcome [5] | Potency [6] | Potency [7] | Potency [8] | outcome [10] | outcome [11] | outcome [18] | Potency [12] | outcome [13] | Potency [15] | outcome [16]
